# Data as given in PubChem BioAssay (NCATS).
# Records with an inconclusive call do not appear. Active and inactive are the calls of the source. Unless noted, the call rests on the fitted dose curve; in most records, active means well fitted inhibition curve with a large enough effect; inconclusive means small, poorly fitted or top-dose-only effect; inactive means flat fitted curve, though single readings scatter.
# Columns and labels:
# [1] = qHTS for identification of novel therapeutic agents for treatment of microphthalmiaassociated transcription factor (MiT) renal cell carcinoma (RCC) (AID 1963991; calls by dose curve); conditions: CellTiter-Glo, 48 h; for z-score: stronger effect = lower value; for Potency: active = Z-AUC below -0.8 in all three lines
# In short: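 Three TFE3-fusion RCC lines (UOK109, UOK124, UOK145), 500 cells/well in complete medium, were treated with MIPE 4.0 compounds for 48 hours at 37 C. Viability was by CellTiter-Glo luminescence, normalized to DMSO (100%) and empty wells (0%); curves fitted over 11 concentrations.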
# [2] = test system: 3D7; assay: qHTS profiling for inhibitors of Plasmodium falciparum proliferation (AID 504749); further: nearly all actives have a fitted effect of over 60% in size; conditions: P. falciparum in erythrocytes, SYBR Green DNA, 72 h; series mostly up to 28.7 µM
# In short: (§1)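 Parasite proliferation within erythrocytes, 72 h exposure. Endpoint: SYBR Green I fluorescence after overnight lysis at room temperature. Controls: 0.29 uM artemisinin, DMSO.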
# [3] = test system: 7G8; assay: as above; conditions: P. falciparum in erythrocytes, SYBR Green DNA, 72 h; series mostly up to 28.7 µM
# In short: as §1
# [4] = test system: AA1029; assay: as above; conditions: P. falciparum in erythrocytes, SYBR Green DNA, 72 h; series mostly up to 28.7 µM
# In short: as §1
# [5] = test system: AS120; assay: as above; conditions: P. falciparum in erythrocytes, SYBR Green DNA, 72 h; series mostly up to 28.7 µM
# In short: as §1
# [6] = test system: ATS189; assay: as above; conditions: P. falciparum in erythrocytes, SYBR Green DNA, 72 h; series mostly up to 28.7 µM
# In short: as §1
# [7] = test system: ATS95; assay: as above; conditions: P. falciparum in erythrocytes, SYBR Green DNA, 72 h; series mostly up to 28.7 µM
# In short: as §1
# [8] = test system: C2A; assay: as above; conditions: P. falciparum in erythrocytes, SYBR Green DNA, 72 h; series mostly up to 28.7 µM
# In short: as §1
# [9] = TFE3-RCC UOK109 viability, measured here: UOK109 Z-AUC
# [10] = TFE3-RCC viability, measured here: UOK124 Z-AUC
# [11] = TFE3-RCC viability, measured here: UOK145 Z-AUC
# Potency means the concentration at half of the fitted maximal effect.
structure (smiles),measurement,setting,value
O=C(CN1C(=O)C2(CCCC2)NC[C@H]1c1cc(F)cc(F)c1)Nc1ccc2c(c1)C[C@@]1(C2)C(=O)Nc2ncccc21,z-score,[1]; [9],1.1
same,z-score,[1]; [10],0.765
same,z-score,[1]; [11],1.18
OC[C@@H](O)[C@@H](O)[C@H](O)[C@@H](O)CO,z-score,[1]; [9],0.602
same,z-score,[1]; [10],0.356
same,z-score,[1]; [11],0.716
Cc1cn([C@@H]2O[C@H](CO)[C@@H](O)[C@H]2F)c(=O)[nH]c1=O,z-score,[1]; [9],0.17
same,z-score,[1]; [10],0.993
same,z-score,[1]; [11],0.494
CC(=O)[C@]1(O)Cc2c(O)c3c(c(O)c2[C@@H](O[C@H]2C[C@H](N)[C@@H](O)[C@H](C)O2)C1)C(=O)c1ccccc1C3=O,Potency,[1]; TFE3-RCC UOK109 viability,332 nM (active)
same,z-score,[1]; [9],-1.95
same,z-score,[1]; [10],-1.91
same,z-score,[1]; [11],-1.45
CC(C)N1[N]C(=C2C=c3cc(O)ccc3=N2)c2c(N)ncnc21,Potency,[1]; TFE3-RCC UOK109 viability,1870 nM (active)
same,z-score,[1]; [9],-1.06
same,z-score,[1]; [10],-1.57
same,z-score,[1]; [11],-0.805
CN[C@@H]1C[C@H]2O[C@@](C)([C@H]1OC)n1c3ccccc3c3c4c(c5c6ccccc6n2c5c31)C(=O)N[C@H]4O,Potency,[1]; TFE3-RCC UOK109 viability,1480 nM (active)
same,z-score,[1]; [9],-1.4
same,z-score,[1]; [10],-2.32
same,z-score,[1]; [11],-1.88
O=C(O)[C@H](CC(=O)N1C[C@@H]2CCCC[C@H]2C1)Cc1ccccc1,z-score,[1]; [9],0.946
same,z-score,[1]; [10],0.446
same,z-score,[1]; [11],0.344
O=C1NC(=O)[C@@H](c2cn3c4c(cccc24)CCC3)[C@H]1c1c[nH]c2ccccc12,Potency,[1]; TFE3-RCC UOK109 viability,935 nM (active)
same,z-score,[1]; [9],-1.28
same,z-score,[1]; [10],-0.931
same,z-score,[1]; [11],-1.11
COc1ccc2c(c1OC)C(=O)OC2[C@H]1c2c(cc3c(c2OC)OCO3)CCN1C (stereo partly drawn),Potency,[2],inactive
same,Potency,[3],inactive
same,Potency,[4],inactive
same,Potency,[5],inactive
same,Potency,[6],inactive
same,Potency,[7],inactive
same,Potency,[8],inactive
O=C1NC(=O)C(=Cc2ccc3nccc(-c4ccncc4)c3c2)S1,Potency,[1]; TFE3-RCC UOK109 viability,833 nM (active)
same,z-score,[1]; [9],-1.04
same,z-score,[1]; [10],-1.39
same,z-score,[1]; [11],-1.83
O=C(c1ccc(F)cc1)N1CCC[C@H](c2nc(-c3ccc(F)cc3)no2)C1,z-score,[1]; [9],1.39
same,z-score,[1]; [10],0.757
same,z-score,[1]; [11],0.391
Nc1ccn(C[C@@H](CO)OCP(=O)(O)O)c(=O)n1,z-score,[1]; [9],1.6
same,z-score,[1]; [10],1.03
same,z-score,[1]; [11],1.52
CCCCCCCCCCCC(CC1OC(=O)C1CCCCCC)OC(=O)C(CC(C)C)NC=O (stereo not drawn),z-score,[1]; [9],0.558
same,z-score,[1]; [10],-0.129
same,z-score,[1]; [11],0.669
same,Potency,[2],1120 nM (active)
same,Potency,[3],2510 nM (active)
same,Potency,[4],447 nM (active)
same,Potency,[5],316 nM (active)
same,Potency,[7],794 nM (active)
same,Potency,[8],562 nM (active)
CN(N=O)C(=O)N[C@H]1C(O)OC(CO)[C@@H](O)[C@H]1O (stereo partly drawn),z-score,[1]; [9],0.19
same,z-score,[1]; [10],0.37
same,z-score,[1]; [11],-0.505
CCOc1cc2ncc(C#N)c(Nc3ccc(OCc4ccccn4)c(Cl)c3)c2cc1NC(=O)C=CCN(C)C,Potency,[1]; TFE3-RCC UOK109 viability,16.6 nM (active)
same,z-score,[1]; [9],-2.6
same,z-score,[1]; [10],-0.947
same,z-score,[1]; [11],-1.43
OCC(O)C(O)C(O)CO (stereo not drawn),z-score,[1]; [9],0.353
same,z-score,[1]; [10],0.172
same,z-score,[1]; [11],0.47
same,Potency,[2],inactive
same,Potency,[3],inactive
same,Potency,[4],inactive
same,Potency,[5],inactive
same,Potency,[6],inactive
same,Potency,[7],inactive
same,Potency,[8],inactive
CC(=O)OCC(=O)[C@@]12N=C(C)O[C@H]1C[C@H]1[C@@H]3CCC4=CC(=O)C=C[C@]4(C)[C@@H]3[C@@H](O)C[C@@]12C,z-score,[1]; [9],0.415
same,z-score,[1]; [10],0.48
same,z-score,[1]; [11],2.44
COc1cc(C)c(C=CC(C)=CC=CC(C)=CC(=O)O)c(C)c1C,z-score,[1]; [9],0.993
same,z-score,[1]; [10],0.342
same,z-score,[1]; [11],1.02
COc1cccc2c1C(=O)c1c(O)c3c(c(O)c1C2=O)C[C@@](O)(C(C)=O)C[C@H]3O[C@H]1C[C@H](N)[C@H](O)[C@H](C)O1,Potency,[1]; TFE3-RCC UOK109 viability,296 nM (active)
same,z-score,[1]; [9],-1.65
same,z-score,[1]; [10],-2.33
same,z-score,[1]; [11],-1.35
O=C(O)C(=O)Nc1cccc(C2=NN=N[N]2)c1,z-score,[1]; [9],0.225
same,z-score,[1]; [10],0.525
same,z-score,[1]; [11],0.0651
C=CC(=O)Nc1cccc(Nc2nc(NC3CCC(N(C)C)CC3)nc3c2ncn3C(C)C)c1 (stereo not drawn),Potency,[1]; TFE3-RCC UOK109 viability,46.9 nM (active)
same,z-score,[1]; [9],-3.03
same,z-score,[1]; [10],-0.935
same,z-score,[1]; [11],-1.36
O=C(O)C=Cc1ccc(Cn2ccnc2)cc1,z-score,[1]; [9],0.607
same,z-score,[1]; [10],0.722
same,z-score,[1]; [11],0.686
CS[C@H]1SC[C@@H]2C(=O)N(C)[C@H](C(C)C)C(=O)OC[C@H](NC(=O)c3cnc4ccccc4n3)C(=O)N[C@H](C)C(=O)N(C)[C@@H]1C(=O)N(C)[C@H](C(C)C)C(=O)OC[C@H](NC(=O)c1cnc3ccccc3n1)C(=O)N[C@H](C)C(=O)N2C,Potency,[1]; TFE3-RCC UOK109 viability,8.33 nM (active)
same,z-score,[1]; [9],-2.31
same,z-score,[1]; [10],-3.01
same,z-score,[1]; [11],-2.26
C[C@H]1C[C@H]2[C@@H]3CCC4=CC(=O)C=C[C@]4(C)[C@@H]3C(=O)C[C@]2(C)[C@@]1(O)C(=O)CO,z-score,[1]; [9],0.188
same,z-score,[1]; [10],0.279
same,z-score,[1]; [11],1.74
Cc1[nH]c(C=C2C(=O)Nc3ccccc32)c(C)c1CCC(=O)O,Potency,[1]; TFE3-RCC UOK109 viability,833 nM (active)
same,z-score,[1]; [9],-1.41
same,z-score,[1]; [10],-0.97
same,z-score,[1]; [11],-1.35
COc1cc2c(Nc3ccc(Cl)c(Cl)c3F)ncnc2cc1OCC1C[C@@H]2CN(C)C[C@H]2C1,Potency,[1]; TFE3-RCC UOK109 viability,9350 nM (active)
same,z-score,[1]; [9],-3.52
same,z-score,[1]; [10],-1.85
same,z-score,[1]; [11],-1.7
CC(=O)OCC(=O)[C@@]1(O)CC[C@H]2[C@@H]3CCC4=CC(=O)CC[C@]4(C)[C@@H]3C(=O)C[C@@]21C,z-score,[1]; [9],-0.147
same,z-score,[1]; [10],0.413
same,z-score,[1]; [11],0.581
Cc1ccc([N+](=O)[O-])cc1S(=O)(=O)N(C)N=Cc1cnc2ccc(Br)cn12,Potency,[1]; TFE3-RCC UOK109 viability,23.5 nM (active)
same,z-score,[1]; [9],-2.11
same,z-score,[1]; [10],-3.04
same,z-score,[1]; [11],-2.3
